In article PMC5540273 (PLoS ONE, 2017):

Assays:
Details in all cases: concentration: 1 μM,replicates: in singlicate; n = 1
ZAK = tested on: ZAK
ZAP70 = tested on: ZAP70
p38-alpha = tested on: T1, p38-alpha
T1 construct: gene MAPK14

p38-beta = tested on: T2, p38-beta
T2 construct: gene MAPK11

p38-delta = tested on: p38-delta
p38-gamma = tested on: T3, p38-gamma
T3 construct: gene MAPK12
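Note: KINOMEscan kinase panel screen.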

SMILES | %Inh (ZAK) | %Inh (ZAP70) | %Inh (p38-alpha) | %Inh (p38-beta) | %Inh (p38-delta) | %Inh (p38-gamma)
COc1cc2ncn(-c3cc(OCC4CCCCC4)c(C(N)=O)s3)c2cc1OC [GSK204559] | 7% | 0% | 0% | 0% | 28% | 0%
CC(C)S(=O)(=O)N1CCN(Cc2ccc3c(c2)nc(NC(=O)c2ccsc2)n3C[C@H](O)c2ccccc2)CC1 [GW635815] | 1% | 0% | 6% | 4% | 47% | 0%
O=C(Nc1cccc(C(F)(F)F)c1)c1cccc(Oc2ccc3nccn3n2)c1 | 35% | 15% | 0% | 0% | 0% | 27%
Cn1ccc2ncnc(Oc3ccc(NC(=O)Nc4cnn(C(C)(C)C)c4)c(Cl)c3)c21 | 0% | 6% | 91.6% | 28% | 3% | 24%
O=C1NCCc2[nH]c(-c3ccncc3)cc21 | 20% | 0% | 2% | 27% | 62% | 26%
Nc1nccc(-c2ccc3c(N)n[nH]c3c2)n1 [GSK1034945] | 1% | 0% | 0% | 0% | 36% | 0%
CS(=O)c1ccc(-c2coc3ccc(-c4n[nH]c(=O)o4)cc23)cc1 (stereo not drawn) | 0% | 1% | 10% | 9% | 0% | 0%
COc1cccc(OC)c1C(=O)Nc1cccc(-c2nn3ccccc3c2-c2ccnc(Nc3cccc(F)c3)n2)c1 [GSK361065] | 66% | 0% | 21% | 90% | 11% | 24%
CCn1c(-c2nonc2N)nc2cncc(CNC3CCNCC3)c21.Cl [SB-747651] | 7% | 32% | 0% | 0% | 44% | 10%
c1ccc(Oc2ccc(Nc3ccnc4ccc(-c5ccccn5)cc34)cc2)cc1 [GW407034] | 53% | 0% | 0% | 4% | 19% | 0%
CN(c1ccc2c(c1)nc(NCc1ccc(F)cc1)n2C)c1ccnc(Nc2ccc(CS(C)(=O)=O)cc2)n1.Cl [GW813244] | 41% | 13% | 13% | 6% | 0% | 44%
COc1cccc(CNC(=O)NC2CCN(c3ccnc(Nc4cc(OC)c(OC)c(OC)c4)n3)C2)c1 (stereo not drawn) [GSK1379765] | 26% | 43% | 12% | 0% | 44% | 1%
C[C@@H]1CNc2c(sc3ccc4nc(-c5ccc(O)cc5)ccc4c23)C(=O)N1 | 0% | 0% | 5% | 33% | 30% | 2%
CCOC(=O)N1CCC(n2cnc(-c3ccc(F)cc3)c2-c2ccnc(N)n2)CC1 [SB-219952] | 9% | 14% | 95.3% | 34% | 0% | 23%
Cc1ccc(Nc2ccnc(Nc3ccc4c(c3)CS(=O)(=O)C4)n2)cc1O.Cl [GW579362] | 56% | 37% | 96.8% | 85% | 99.8% | 23%
CCN1CCN(CCCC(=O)Nc2n[nH]c3nc(-c4ccc(O)cc4)c(Br)cc23)CC1 [SB-731579] | 0% | 0% | 2% | 0% | 30% | 0%
CN(c1ccccc1CNc1nc(Nc2ccc3c(c2)CC(=O)N3)ncc1C(F)(F)F)S(C)(=O)=O | 0% | 0% | 0% | 0% | 56% | 0%

SMILES | %Inh (ZAK) | %Inh (ZAP70) | %Inh (p38-alpha) | %Inh (p38-beta) | %Inh (p38-delta) | %Inh (p38-gamma)
O=C(Nc1ccccc1)c1cccc(Oc2ccc3nccn3n2)c1 | 0% | 0% | 0% | 0% | 0% | 3%
O=C(Nc1n[nH]c2cc(-c3ccco3)ccc12)C1CC1 [SB-737447] | 0% | 0% | 0% | 0% | 3% | 26%
COC(=O)c1cccc(NC(=O)NC2CCN(c3ccnc(Nc4cc(OC)c(OC)c(OC)c4)n3)C2)c1 (stereo not drawn) [GSK1379767] | 3% | 17% | 37% | 0% | 22% | 0%
Cn1ccc2ncnc(Oc3ccc(NC(=O)Nc4ccnc(C(F)(F)F)c4)c(Cl)c3)c21 | 17% | 0% | 18% | 0% | 25% | 0%
Cc1ccc(C(=O)Nc2ccc(Oc3ccc4nc(NC(=O)C5CC5)cn4c3)c(F)c2)c(=O)n1-c1ccccc1 | 96.1% | 0% | 0% | 0% | 0% | 34%
Cc1n[nH]c2cc(Nc3ccnc(Nc4cccc(CN5CCOCC5)c4)n3)ccc12 [GW682569] | 14% | 17% | 11% | 0% | 28% | 0%
O=C(NOCC1CC1)c1cc(Br)c(F)c(F)c1Nc1ccc(I)cc1Cl | 0% | 0% | 0% | 1% | 35% | 0%
COc1cccc(C2=C(Nc3cccc(Cl)c3)C(=O)NC2=O)c1 [SB-341556] | 16% | 1% | 0% | 0% | 11% | 0%
COc1cc2nccc(Nc3ccc(Oc4ccccc4)cc3)c2cc1OC.Cl [GI261656] | 55% | 0% | 0% | 0% | 20% | 0%
Cl.Cl.NC[C@H](CC1CCCCC1)NC(=O)c1ccc(-c2ccnc3[nH]ccc23)s1 [GSK1581428] | 0% | 0% | 0% | 0% | 7% | 13%
C[C@@H](Oc1cc(-n2cnc3ccc(-c4ccncc4)cc32)sc1C(N)=O)c1ccccc1Cl [GSK483724] | 21% | 61% | 1% | 0% | 39% | 0%
Cc1ccn2nc(-c3ccc(F)cc3)c(-c3ccncc3)c2c1.Cl [GW457859] | 0% | 0% | 99.7% | 18% | 52% | 30%
CS(=O)(=O)c1cccc(CNc2nc(Nc3ccc4c(c3)[C@@H]3C[C@@H]4CNC3=O)ncc2C(F)(F)F)c1 | 0% | 58% | 0% | 0% | 69% | 10%
Cn1ccc2ncnc(Oc3ccc(NC(=O)Nc4cncc(C(F)(F)F)c4)c(Cl)c3)c21 | 0% | 0% | 47% | 30% | 0% | 0%
Cl.c1ccc(Oc2ccc(Nc3ccnc4cc(-c5ccc(CN6CCNCC6)o5)ccc34)cc2)nc1 [GW567142] | 60% | 0% | 12% | 0% | 39% | 5%
Cc1cccc(-c2nc(Nc3ccncc3)c3sccc3n2)n1 [GW869641] | 27% | 14% | 31% | 17% | 0% | 32%
